Bioassay records: PubChem, National Center for Advancing Translational Sciences (NCATS)
Shown are actives, neighbours in structure and some others; about 6.9% of the full set was active somewhere.
KB-3-1 cytotox – kills parental KB-3-1 adenocarcinoma cells | KB-3-1 viability, CellTiter-Glo ATP luminescence, 72 h | Potency, µM (doses to about 46.1 µM), most hits filed as cytotoxic | actives 1.4% (n = 400,000) | AID 1347075; further: potency means the concentration at half of the fitted maximal effect; on the % scale 0 is the no-effect control and ±100 the full control effect; nearly all actives have a fitted effect of over 60% in size
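Using CellTiter-Glo luminescence, growth of non-resistant KB-3-1 adenocarcinoma cells is assessed 72 h after pin-tool compound addition at 37 °C. Normalized responses across the concentration series yield fitted curves.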
Giardia kill – Giardia lamblia killing. Giardia lamblia trophozoite viability. activity change, % at 7.66 µM, hits read low. actives 0.15% (n = 340,000). AID 540267; in the data active means activity change below about -80%; inconclusive means between about -30% and that limit;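 further: parasites exposed to compound for two days anaerobically before the ATP read; on the % scale 0 is the no-effect control and ±100 the full control effect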
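Trophozoites 100 cells/well + cpd; 48 hrs, 37 deg C, anaerobic. ATPLite 1-Step added, 15-30 min RT, luminescence read (ATP-based viability).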
KB-V1 cytotox – KB-V1 MDR subline cytotoxicity; AID 1347076; Potency, µM (series often up to 46.1 µM), usual class: cytotoxic; KB-V1 MDR cells viability, CellTiter-Glo, 72 h; actives 3.4% (n = 400,000); further: potency means the concentration at half of the fitted maximal effect; on the % scale 0 is the no-effect control and ±100 the full control effect; nearly all actives have a fitted effect of over 60% in size
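In this primary screen, KB-V1 cells overexpressing P-gp are incubated with library compounds (lowest to highest concentration) for 72 h at 37 degrees C before a luminescent ATP viability read.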
MCF10A rerep – inducers of DNA re-replication in MCF 10A breast cells; AID 624296; MCF 10A DNA re-replication, Hoechst nuclear intensity, 48 h; Potency, µM (doses to about 46.1 µM), for inactives: top-dose activity, positive = re-replication, actives largely listed as activators; actives 2.9% (n = 350,000); further: potency means the concentration at half of the fitted maximal effect; % of control where 0% means no effect; nearly all actives have a fitted effect of over 50% in size
S-ASM inh – inhibitors of human secretory acid sphingomyelinase. P17405. placental ASM, HMU-PC fluorogenic substrate, 60 min. Potency, µM (highest dose often 57.5 µM), without a hit: at the top dose activity change, negative = inhibition, most hits filed as inhibitors. actives 0.006% (n = 340,000); further: potency means the concentration at half of the fitted maximal effect
Target sequence (P17405 47-631 limits assumed): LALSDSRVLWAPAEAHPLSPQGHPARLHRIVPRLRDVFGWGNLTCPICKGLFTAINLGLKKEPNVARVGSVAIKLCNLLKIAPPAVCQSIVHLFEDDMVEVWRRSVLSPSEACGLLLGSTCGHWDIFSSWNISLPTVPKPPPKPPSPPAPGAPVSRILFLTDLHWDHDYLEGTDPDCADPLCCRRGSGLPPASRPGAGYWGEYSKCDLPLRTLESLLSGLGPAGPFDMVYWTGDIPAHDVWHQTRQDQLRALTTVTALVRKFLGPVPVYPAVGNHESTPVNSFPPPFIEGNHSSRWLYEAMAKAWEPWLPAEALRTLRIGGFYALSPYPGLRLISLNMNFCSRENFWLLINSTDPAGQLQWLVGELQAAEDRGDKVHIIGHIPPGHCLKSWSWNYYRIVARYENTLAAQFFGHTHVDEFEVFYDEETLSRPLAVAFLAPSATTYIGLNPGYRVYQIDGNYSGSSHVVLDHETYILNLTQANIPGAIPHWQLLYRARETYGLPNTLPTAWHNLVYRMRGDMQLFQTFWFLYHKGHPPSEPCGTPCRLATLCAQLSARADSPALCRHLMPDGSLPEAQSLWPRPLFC
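Fluorescence read-out (Ex 386 nm, Em 447 nm) after stopping the reaction at pH 10. Enzyme: ASM from human placenta; substrate HMU-PC0, 9 uM final; 60 min, 37 °C. Compound preincubation 10 min, ambient temperature.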
SW480 rerep – induces DNA re-replication in SW480 colon adenocarcinoma cells | Potency, µM (series often up to 46.1 µM), inactives show top-dose re-replication activation, usual class: activators | SW480 DNA re-replication, Hoechst DNA content imaging, 48 h | actives 1.8% (n = 340,000); further: potency means the concentration at half of the fitted maximal effect; % of control where 0% means no effect; nearly all actives have a fitted effect of over 55% in size
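Readout is total intensity of Hoechst-stained nuclei, excited at 405 nm and collected at 500-530 nm. Compound treatment lasted 48 hr at 37 C in 5% CO2 before staining.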
* hit, by the source's call; i = inactive; ? = inconclusive; / = no result shown; [ ] = dose if it differs, or a comment. Unless noted, the call rests on the fitted dose curve; in most records, active means well fitted curve in the direction sought with a large enough effect; inconclusive means small, poorly fitted or top-dose-only effect, or another doubt; inactive means no such curve, though single readings can be large; an effect the other way counts as inactive or inconclusive.

SMILES | KB-3-1 cytotox | Giardia kill | KB-V1 cytotox | MCF10A rerep | S-ASM inh | SW480 rerep
CCCCCC(=O)Nc1nc2ccccc2[nH]1 | 23.1µM* | -8.4 | ? | 20.6% | 1.0% | ?
c1cncc(CNc2ncnc3ccc(-c4ccc5c(c4)OCO5)cc23)c1 | i | -14.3 | i | -11.1% | 10.4% | -10.5%
COc1ccc(CNC(=O)CCC(=O)Nc2nnc(CC(C)C)s2)cc1 | i | -4.6 | i | 0.0% | 11.1% | 2.91µM*
COc1cc2c(cc1OC)C1=C(C#N)CC/C(=N\S(=O)(=O)c3ccccc3)N1CC2 | i | -11.6 | ? | -3.9% | 30.6% | -6.9%
O=C(NCc1ccc2c(c1)OCO2)c1nc(S(=O)(=O)Cc2ccccc2F)ncc1Cl | i | ? | i | -9.3% | 0.8% | 10.5%
CN=C1SC(CC(=O)Nc2ccc(F)cc2F)C(=O)N1/N=C/c1ccc(OC(F)F)c(OC)c1 (configuration not stated) | i | -17.8 | i | 4.61µM* | -5.6% | 23.8%
CC(NC(=O)c1ccccc1NC(=O)c1nsc2ccccc12)c1ccccc1 (configuration not stated) | i | / | i | / | / | /
COc1cc(C(=O)OCC#N)ccc1OCc1c(C)noc1C | ? | -1.0 | ? | 4.11µM* | -6.2% | 10.3µM*
CCOC(=O)c1cc(-c2ccc(/C=N\n3cnnc3)o2)ccc1Cl | i | -8.7 | i | -5.7% | 2.3% | -1.1%
COc1cccc2sc(Nc3nnc(-c4cccs4)o3)nc12 | ? | 3.5 | ? | 23.1µM* | 57.5% | 9.1%
O=C(NCCCc1cnc[nH]1)NCCCN(Cc1ccc(Cl)cc1)c1ccc(Br)cn1 | i | 2.6 | i | / | / | /
Cn1cc(/C=N/n2cnc3sc4c(c3c2=O)CCCC4)c2ccccc21 | ? | 10.5 | 20.6µM* | ? | -10.6% | 18.4µM*
Cc1ccc(Nc2c(-c3ccc(C)o3)nc3cnccn23)cc1 | i | -21.7 | i | ? | 155.2% | 16.5%
CCOC(=O)c1cccc(NC(=O)c2nn(-c3ccc(OC)cc3)c(=O)c3c2c2ccccc2n3C)c1 | i | / | i | / | / | /
CCCNS(=O)(=O)c1ccc(CCC(=O)NCc2ccco2)cc1 | i | 0.4 | i | -1.3% | -2.6% | -2.0%
O=C(CC(SCc1ccco1)c1ccc(O)cc1)c1cccs1 (configuration not stated) | 20.6µM* | 1.1 | i | ? | -4.2% | -2.8%
COc1ccc(-c2csc(-c3c(N)c(C(=O)c4ccccc4)n4ccccc34)n2)cc1OC | i | / | i | / | / | /
CN1C(=O)C2(Oc3ccccc3C3CC(c4ccccc4)=NN32)c2ccccc21 (configuration not stated) | i | 3.8 | 18.4µM* | 19.8% | -12.9% | ?
N#CC(c1ccccc1)N(CCCCl)C(=O)c1ccccc1 (configuration not stated) | i | 12.1 | i | ? | 0.9% | 14.6µM*
O=c1[nH]c(=O)c2ncn(C3OC(CO)C(O)C3O)c2[nH]1 (configuration not stated) | i | -14.2 | i | / | / | /
COc1cc(C2c3cc4c(cc3C3OC(=O)C2C3CO)OCO4)cc(OC)c1OC (configuration not stated) | ? | / | 0.206µM* | / | / | /
COc1ccc(OC)c(S(=O)(=O)N2CCCCC2C(=O)N2CCN(c3ccccn3)CC2)c1 (configuration not stated) | i | 38.5 | 9.2µM* | -22.3% | 1.1% | ?
CC[n+]1ccccc1/C=C/c1ccc(N(C)C)cc1 | 1.3µM* | 7.8 | i | ? | -28.9% | -4.0%
CCN1CCN(C(=O)Cn2c(-c3cccs3)cc3cc(Cl)ccc32)CC1 | i | / | i | / | / | /
CCn1c(=O)sc2cc(NS(=O)(=O)c3ccc(C)cc3)ccc21 | i | / | i | / | / | /
SMILES | KB-3-1 cytotox | Giardia kill | KB-V1 cytotox | MCF10A rerep | S-ASM inh | SW480 rerep
COc1cc(/C=N/NC(=S)Nc2cccc(Cl)c2C)ccc1OCC(=O)N1CC(C)OC(C)C1 (configuration not stated) | i | 9.1 | 4.61µM* | 1.9% | -8.4% | 2.6%
COc1ccc(NC(=O)CSc2nc3ccccc3nc2N2CCCC2)cc1 | i | 10.3 | i | 24.7% | 46.3% | 2.6%
O=C(CCSc1nc2ccccc2s1)N/N=C/c1c(O)ccc2ccccc12 | ? | 2.2 | i | 20.6µM* | 33.1% | 6.51µM*
CCCC(=Nc1ccccc1OC)C1=C(O)CC(c2ccccc2)CC1=O (configuration not stated) | i | 4.9 | i | ? | 1.8% | -5.9%
Cc1ccc(N/C(SCc2ccccc2C)=C(/C#N)C(=O)NCc2ccco2)cc1C | ? | -14.1 | 11.6µM* | ? | -3.0% | 3.4%
CC(=O)N1c2ccc(S(=O)(=O)NCCC(=O)Nc3ccc(C)cc3Br)cc2CC1C (configuration not stated) | i | / | i | / | / | /
O=C(O)C1(c2ccccc2)CCN(S(=O)(=O)c2ccc(F)c(F)c2)CC1 | i | 9.0 | i | -1.2% | 8.3% | -3.9%
Cc1cc2c(cc1C)CSC(c1ccccc1O)SC2 | ? | 5.4 | 18.4µM* | ? | -15.3% | ?
O=S(=O)(Nc1cccc(-c2ccc3nncn3n2)c1)c1cccc(F)c1 | i | 2.2 | i | 9.0% | -0.7% | -1.8%
CN(C)C(=O)C1(c2ccccc2)CCN(S(=O)(=O)c2ccccc2)CC1 | ? | 2.3 | 20.6µM* | 0.4% | -0.6% | -7.5%
CN(C)c1ccc(/C=N/NC(=O)C2COc3ccccc3O2)o1 (configuration not stated) | i | 23.7 | i | 7.4% | -1.3% | 6.2%
COc1cccc(C2=CC(c3ccccc3F)n3ncc(C(=O)Nc4ccc(F)cc4)c3N2)c1 (configuration not stated) | ? | / | i | / | / | /
CCS(=O)(=O)N1CCc2cc(C(=O)N3CCN(c4cccc(C(F)(F)F)c4)CC3)ccc21 | 16.4µM* | / | ? | / | / | /
CCCCOc1ccc(C(=O)Nc2nc3c(s2)CC(C)CC3)cc1 (configuration not stated) | i | / | i | / | / | /
Cc1nn(-c2cc(N3CCCCCC3)ccc2[N+](=O)[O-])c(=O)c2ccccc12 | i | 1.9 | 3.66µM* | 11.7% | -21.6% | 10.5%
Cc1ccc(SC[C@H](C)CN2CC[C@H](O)CCC2=O)cc1 | i | / | i | / | / | /
COc1cc(C(=O)N2CCCc3ccccc32)cc(OC)c1OC | ? | -2.7 | ? | 10µM* | -1.1% | ?
Cc1ccc([N+](=O)[O-])cc1NC(=S)NC(=O)CC(C)(C)C | i | -6.9 | 18.4µM* | -3.6% | -1.8% | 5.8%
COc1ccccc1CCC(=O)Nc1ccc(OC)c(S(=O)(=O)N2CCCCC2)c1 | i | -2.9 | i | 1.1% | -0.5% | -6.5%
CC(C)(C)c1ccc2c(S(=O)(=O)O)c(C(C)(C)C)ccc2c1 | / | / | / | 0.3% | / | 1.9%
CCNC(=O)/C(C#N)=C/c1c(N(Cc2ccccc2)Cc2ccccc2)nc2ccccn2c1=O | ? | 15.6 | 2.91µM* | 11.7% | -2.3% | -158.5%
COc1cc2nc(NC(=O)c3ccc(S(=O)(=O)N4CCc5ccccc54)cc3)sc2cc1OC | ? | / | 7.31µM* | / | / | /
